PubChem BioAssay
Calls of active or inactive are those of the source. Unless noted, the rule behind the calls is not given here.

What was measured:
[1] = target: Alpha-bungarotoxin (Bungarus multicinctus) (UniProt P60615); experiment: alpha-bungarotoxin binders on microarray, profiling panel, artefact control for SMM control protein annotation, biochemical, small-molecule microarray, Alexa647 label, 635/667 nm fluorescence (AID 1117); settings: alpha-BTX-A647 binding fluorescence, higher = more signal
Alpha-bungarotoxin (Bungarus multicinctus), sequence (P60615 whole entry, looked up): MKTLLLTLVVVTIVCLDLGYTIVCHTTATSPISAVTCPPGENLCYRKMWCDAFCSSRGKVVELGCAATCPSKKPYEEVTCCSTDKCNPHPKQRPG

[2] = target: E3 ubiquitin-protein ligase XIAP (Homo sapiens) (UniProt P98170); experiment: XIAP binders, primary screen, biophysical, small-molecule microarray, fluorescence 635 nm (AID 1181); settings: small-molecule microarray binding, higher = more signal;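 note: score merges 667 nm emission and signal to noise over triplicate slides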
E3 ubiquitin-protein ligase XIAP (Homo sapiens), sequence (P98170 whole entry, looked up): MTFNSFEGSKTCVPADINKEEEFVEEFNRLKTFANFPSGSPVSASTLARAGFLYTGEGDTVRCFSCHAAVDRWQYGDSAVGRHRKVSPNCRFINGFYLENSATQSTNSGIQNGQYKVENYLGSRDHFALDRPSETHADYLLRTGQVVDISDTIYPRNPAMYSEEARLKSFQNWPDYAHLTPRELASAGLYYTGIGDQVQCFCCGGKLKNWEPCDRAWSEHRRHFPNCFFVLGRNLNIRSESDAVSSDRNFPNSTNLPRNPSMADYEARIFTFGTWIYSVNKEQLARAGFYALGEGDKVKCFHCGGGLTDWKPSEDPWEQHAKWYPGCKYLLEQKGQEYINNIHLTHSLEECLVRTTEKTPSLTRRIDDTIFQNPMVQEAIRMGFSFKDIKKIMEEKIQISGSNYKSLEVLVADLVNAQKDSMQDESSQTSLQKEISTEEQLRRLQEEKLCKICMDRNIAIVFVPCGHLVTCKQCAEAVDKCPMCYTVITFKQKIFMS

[3] = tested on: XIP peptide (Xip251-270) binding; experiment: small-molecule binders of XIP peptide, primary screen, biochemical, small-molecule microarray, fluorescence 635/667 nm, 0.1 µg/mL protein (AID 1182); settings: fluorescent protein binding, 635 nm, higher = more signal, called active from +8 up or from −8 down
[4] = tested on: XIP peptide (Xip251-270); experiment: small-molecule binders of XIP peptide, primary screen, biochemical, small-molecule microarray, fluorescence 635/667 nm, 0.5 µg/mL protein (AID 1183); settings: small-molecule microarray binding, fluorescence 635 nm; higher = more signal
[5] = Plasmodium falciparum growth inhibition, primary screen, strain 3D7, DAPI fluorescence, 100 nL (AID 1184);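 note: parasites grown inside human red blood cells in medium with human serum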; settings: P. falciparum 3D7 growth, 3 d, higher = more signal
[6] = target: Homeobox protein Hox-A13 (Mus musculus) (UniProt Q62424); experiment: inhibitors of HoxA13-DNA binding, primary screen, biochemical, fluorescence polarization, labeled oligonucleotide (AID 1185); settings: 15 min, higher = more signal, called active from +8 up or from −8 down
Homeobox protein Hox-A13 (Mus musculus), sequence (Q62424 whole entry, looked up): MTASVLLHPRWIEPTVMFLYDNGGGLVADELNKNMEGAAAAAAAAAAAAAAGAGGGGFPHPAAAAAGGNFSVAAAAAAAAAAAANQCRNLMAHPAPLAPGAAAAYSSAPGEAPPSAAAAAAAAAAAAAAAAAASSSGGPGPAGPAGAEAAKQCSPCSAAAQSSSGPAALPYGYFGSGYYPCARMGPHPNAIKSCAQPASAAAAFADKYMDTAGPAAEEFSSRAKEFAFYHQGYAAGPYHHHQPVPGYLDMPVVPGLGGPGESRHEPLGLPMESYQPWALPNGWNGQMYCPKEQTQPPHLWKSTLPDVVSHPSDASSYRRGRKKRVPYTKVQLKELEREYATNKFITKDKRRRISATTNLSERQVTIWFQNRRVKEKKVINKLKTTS

[7] = inhibitors of hydroxyurea-induced Chk1 phosphorylation, primary screen, imaging, HeLa, phospho-Chk1 antibody, percent positive cells (AID 1186); settings: hydroxyurea-induced phospho-Chk1 immunofluorescence imaging, higher = more signal
[8] = inhibitors of hydroxyurea-induced Chk1 phosphorylation, primary screen, imaging, HeLa, phospho-Chk1 nuclear intensity (AID 1187); settings: hydroxyurea-induced phospho-Chk1 immunofluorescence imaging, higher = more signal
[9] = P. aeruginosa biofilm formation inhibitors, primary screen, PAO1 strain, BacTiter-Glo luminescence, LB-PBS (AID 1144); settings: 12 h, higher = more signal
[10] = P. aeruginosa biofilm formation inhibitors, primary screen, strain PAO1, LB-PBS medium, absorbance 600 nm (AID 1176); settings: P. aeruginosa PAO1 growth/biofilm, A600, 12 h; higher = more signal

Row | Structure (SMILES) | composite z-score [1] | composite z-score [2] | composite z-score [3] | composite z-score [4] | z-score [5] | z-score [6] | z-score [7] | z-score [8] | z-score [9] | z-score [10]
1 | CCOC(=O)C[C@H]1[C@H](OC(=O)c2ccc(-c3ccccc3)cc2)[C@@H](NC(=O)c2ccccc2)c2cc(OCCCO)ccc2N1C(=O)c1ccccc1 | 1.09 | -0.0351 | 0.358 (inactive) | -0.206 | -1.21 | -0.959 (inactive) | -1.04 (inactive) | -0.361 (inactive) | – | –
2 | COC(=O)[C@@]1(CCC(=O)OC(C)(C)C)COC(c2ccc(OCCCO)cc2)=N1 | -0.741 | -0.217 | -0.191 (inactive) | -1.66 | -0.478 | -2.57 (inactive) | -0.14 (inactive) | 0.264 (inactive) | – | –
3 | CCOC(=O)C[C@H]1[C@H](OC(=O)c2cc3ccccc3oc2=O)[C@@H](NC(=O)c2ccccc2)c2cc(OCCCO)ccc2N1C(=O)Cc1ccc(OC)cc1 | 0.693 | -0.139 | 0.282 (inactive) | 0.273 | -2.11 | -0.814 (inactive) | -0.35 (inactive) | -0.0607 (inactive) | – | –
4 | COc1ccc([Si](C)(C)[C@H]2[C@H](CC(=O)N(CCO)Cc3ccccc3)O[C@@]3(C(=O)N(Cc4ccc(N5CCC5=O)cc4)c4ccccc43)[C@@H]2C)cc1 | 1.33 | -0.0948 | 2.44 (inactive) | 0.365 | -1.24 | -0.622 (inactive) | -0.632 (inactive) | -0.0543 (inactive) | – | –
5 | CC(C)C[C@@H]1NC(=O)[C@@H]2C[C@H](C(=O)NCCCCCNC(=O)CS)[C@H](c3cccc(OCCO)c3)N2C1=O | 2.72 | -0.0351 | 1.58 (inactive) | 0.785 | -0.37 | -2.89 (inactive) | 0.611 (inactive) | 0.419 (inactive) | – | –
6 | COC(=O)C(CC#Cc1ccc2c(c1)[C@]1(C(=O)N2)[C@H](C(N)=O)[C@H]2C(=O)O[C@H](c3ccccc3)[C@H](c3ccccc3)N2[C@@H]1c1ccc(O)cc1)C(=O)OC | -0.243 | 0.0239 | 1.07 (inactive) | -1.13 | -0.91 | -3.34 (inactive) | 0.16 (inactive) | 0.819 (inactive) | – | –
7 | C=CCN1C(=O)[C@@]2(O[C@@H](CCO)[C@H]([Si](C)(C)c3ccc(OC)cc3)[C@H]2C)c2cc(N(C=O)c3ccccc3)ccc21 | 0.37 | -0.0203 | 0.527 (inactive) | 0.345 | -2.56 | -3.62 (inactive) | -1.21 (inactive) | -0.407 (inactive) | – | –
8 | C=C(/C(=C/C[C@H](OC(C)=O)c1cccc(OCCO)c1)c1cc(C(=O)OC)ccc1OC)C(C)C | -1.33 | 0.0479 | -0.139 (inactive) | -0.595 | -1.79 | -4.34 (inactive) | 0.209 (inactive) | 0.641 (inactive) | – | –
9 | COC(=O)C1=CC(c2ccc(CO)cc2)=CC(C2CC2)N(C)C=C1C(=O)OC (stereo not given) | 3.09 | -0.0388 | 1.8 (inactive) | -0.407 | -0.591 | -8.22 (active) | -0.516 (inactive) | -0.732 (inactive) | – | –
10 | C=C1C=C(Br)C2(OCCCO2)[C@H]2OC12 (stereo not given in full) | – | 0.0009 | -0.584 (inactive) | -0.135 | 1.19 | -1.06 (inactive) | – | – | -0.109 (inactive) | -0.233 (inactive)
11 | CC(C)C(CO)N1C(=O)[C@@H]2C3C(=O)OCCC/C=C\[C@H]3OC23C=CCN(C(C)C)C(=O)[C@@H]13 (stereo not given in full) | -1.61 | -0.269 | 0.528 (inactive) | -0.501 | 0.0709 | -4.01 (inactive) | -1.29 (inactive) | -1.14 (inactive) | – | –
12 | C/C=C/[C@@H](CCn1cc(CCO[Si](C(C)C)(C(C)C)C(C)C)nn1)[Si](C)(C)c1ccc(OC)cc1 | -1.25 | -0.169 | -0.411 (inactive) | -1.48 | -0.84 | -5.56 (inactive) | -0.233 (inactive) | 0.122 (inactive) | – | –
13 | CO[C@H]1O[C@H](CO)[C@@H](OC(=O)CCc2ccccc2)[C@@H]2OC(=O)[C@H](Cc3ccccc3)C/C=C/C[C@@H](Cc3ccccc3)C(=O)O[C@@H]12 | -0.75 | -0.039 | 1.2 (inactive) | -0.0342 | -1.58 | -2.71 (inactive) | -0.527 (inactive) | -0.474 (inactive) | – | –
14 | C=CCN1C(=O)[C@@]2(O[C@@H](CCn3cc(CCO)nn3)[C@H]([Si](C)(C)c3ccc(OC)cc3)[C@H]2C)c2cc(N3C(=O)c4cccc5cccc3c45)ccc21 | 1.6 | 0.137 | 0.254 (inactive) | 0.339 | -2.85 | -5.26 (inactive) | -1.11 (inactive) | -0.144 (inactive) | – | –
15 | C=CCN1C(=O)[C@@]2(O[C@@H](CCO)[C@H]([Si](C)(C)c3ccc(OC)cc3)[C@H]2C)c2cc(N3C(=O)c4cccc5cccc3c45)ccc21 | 1.21 | 0.0411 | 0.777 (inactive) | 0.714 | -2.57 | -2.8 (inactive) | -1.22 (inactive) | -0.751 (inactive) | – | –
16 | CC(C)C[C@@H]1NC(=O)[C@@]23C(=O)N[C@@H](Cc4ccccc4)C2[C@H](C)[C@@]2(C)O[C@H]2C3/C=C/C/C=C\CNC(=O)[C@H](Cc2ccccc2)NC1=O (stereo not given in full) | 0.792 | 0.52 | 0.0183 (inactive) | 0.789 | -1.46 | -5.15 (inactive) | 0.03 (inactive) | 0.356 (inactive) | – | –

Row | Structure (SMILES) | composite z-score [1] | composite z-score [2] | composite z-score [3] | composite z-score [4] | z-score [5] | z-score [6] | z-score [7] | z-score [8] | z-score [9] | z-score [10]
17 | Cc1ccc(S[C@]2(C(=O)NCC(C)C)CC(=O)N(C(C)C)[C@@H]2c2ccc(CO)cc2)cc1 | -1.11 | -0.0481 | -0.467 (inactive) | -0.284 | -1.79 | 1.8 (inactive) | -0.273 (inactive) | -0.0385 (inactive) | – | –
18 | [N-]=[N+]=NCc1ccccc1C[C@@]1(C(=O)O)N=C(c2ccc(OCCCO)cc2)O[C@@H]1c1ccccc1 | 1.09 | 0.188 | 1.35 (inactive) | 0.687 | -0.455 | -5.05 (inactive) | 0.0912 (inactive) | 0.429 (inactive) | – | –
19 | COCCCNC(=O)[C@@]1(Cc2ccccc2)N=C(c2ccc(OCCCO)cc2)O[C@H]1c1ccccc1N=[N+]=[N-] | 1.35 | 0.085 | 0.619 (inactive) | -0.473 | -2.43 | -3.11 (inactive) | -0.362 (inactive) | -0.373 (inactive) | – | –
20 | C=CC[C@]1(C(=O)N2CCCCC2)COC(c2ccc(OCCCO)cc2)=N1 | -0.212 | -0.17 | 0.502 (inactive) | 0.54 | -2.13 | -4.15 (inactive) | -0.8 (inactive) | -1.06 (inactive) | – | –
21 | O=C(O)[C@H]1C[C@H]2C(=O)N[C@@H](Cc3ccccc3)C(=O)N2[C@H]1c1ccc(O)cc1 | 0.824 | 0.117 | 0.3 (inactive) | 0.923 | -0.453 | -2.68 (inactive) | -0.119 (inactive) | -0.18 (inactive) | – | –
22 | O=C1O[C@H](c2ccccc2)[C@H](c2ccccc2)N2[C@H]1[C@@H](C(=O)Nc1nc3ccccc3s1)[C@]1(C(=O)Nc3ccc(C#CCCO)cc31)[C@H]2c1ccccc1OCCO | 1.97 | 0.15 | 1.52 (inactive) | 0.732 | -2.23 | 2.73 (inactive) | 0.288 (inactive) | 0.492 (inactive) | – | –
23 | C=CCC(OC(C)=O)[C@@H]1[C@@H](N(Cc2cccc3ccccc23)C(=O)Cc2ccc(OC)cc2)c2cc(OCCCO)ccc2N1C(=O)Cc1ccc(OC)cc1 (stereo not given in full) | 0.476 | 0.183 | -0.203 (inactive) | -0.665 | -2.1 | -2.18 (inactive) | 0.162 (inactive) | 0.268 (inactive) | – | –
24 | C=CCNC(=O)[C@H]1[C@@H]2C(=O)O[C@@H](c3ccccc3)[C@@H](c3ccccc3)N2[C@@H](c2ccccc2OCCO)[C@]12C(=O)N(C(=O)OCCOC)c1ccc(C#CCCO)cc12 | 0.581 | 0.355 | 0.58 (inactive) | 0.507 | -2.16 | -1.2 (inactive) | 0.051 (inactive) | -0.0745 (inactive) | – | –
25 | C=C(/C(=C/C[C@H](OC(=O)c1ccncc1)c1cccc(OCCO)c1)c1cc(C(=O)OC)ccc1OC)C(C)C | 0.288 | -0.153 | 0.236 (inactive) | 0.256 | -2.77 | -2.91 (inactive) | -1.09 (inactive) | -1.36 (inactive) | – | –
26 | CCOC(=O)C[C@H]1[C@H](OC(=O)Cc2ccc3c(c2)OCO3)[C@@H](NC(=O)c2ccc3ccccc3c2)c2cc(OCCCO)ccc2N1C(=O)c1ccc2ccccc2n1 | 1.15 | 0.128 | 0.467 (inactive) | -0.275 | -1.29 | -2.66 (inactive) | -0.926 (inactive) | -0.612 (inactive) | – | –
27 | CO[C@H]1O[C@H](CO)[C@@H](OC(=O)Nc2ccccc2)[C@H](OC(=O)Nc2ccc3c(c2)OCO3)[C@H]1OC(=O)Nc1ccc2c(c1)OCO2 | 0.485 | 0.137 | 1.04 (inactive) | 0.846 | -2.2 | -7.83 (inactive) | -0.935 (inactive) | -0.967 (inactive) | – | –
28 | [N-]=[N+]=NCc1ccccc1C[C@]1(C(=O)NCc2ccccc2)N=C(c2ccc(OCCCO)cc2)O[C@H]1c1ccccc1 | 1.22 | 0.191 | 0.279 (inactive) | -0.172 | -2.32 | 1.43 (inactive) | -0.901 (inactive) | -0.877 (inactive) | – | –
29 | CCCCC(=C=CC[C@@H](O)c1ccc(OCCO)cc1)C[C@@H](O)c1cc(Cl)cc(Cl)c1O | 0.166 | 0.0394 | 0.925 (inactive) | 0.365 | -2.87 | -3.4 (inactive) | -0.806 (inactive) | -0.578 (inactive) | – | –
30 | CN1C=C(C(=O)OCCS(C)(=O)=O)C(C(=O)OCCS(C)(=O)=O)=CC(CCCO)=CC1c1cccs1 (stereo not given) | -0.515 | 0.0374 | -0.64 (inactive) | -0.254 | -0.654 | -5.5 (inactive) | -0.084 (inactive) | -0.389 (inactive) | – | –
31 | CO[C@H]1O[C@H](CO)[C@@H](OC(=O)Nc2ccccc2)[C@H](OC(=O)Nc2ccccc2-c2ccccc2)[C@H]1OC(=O)Nc1ccccc1-c1ccccc1 | 2.54 | 0.113 | 1.32 (inactive) | 0.896 | -1.81 | -3.12 (inactive) | -0.796 (inactive) | -0.793 (inactive) | – | –
32 | CC(C)CNC(=O)[C@@H]1c2ccccc2C(=O)N(Cc2ccc(OC(F)(F)F)cc2)[C@H]1c1ccc(CO)cc1 | 1.74 | 0.205 | 0.0114 (inactive) | 0.762 | -0.192 | -2.67 (inactive) | -0.919 (inactive) | -1.36 (inactive) | – | –
